Experimental data from PubChem BioAssay (NCI).
This is part of a sample that, as a whole, favours compounds with a hit. Of some 79,000 tested, about 15% had one in any assay. Active and inactive are the calls of the source. Rule as the data show it: active = growth inhibition above about 70%; inactive = the rest.

Assays:
[1] = NCI Yeast Anticancer Drug Screen. Data for the rad50 strain (AID 155);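 also: 0% = growth of vehicle-only cultures of the same strain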; settings: S. cerevisiae rad50 strain growth inhibition; at 50.0 µM; hits give high values
Procedure, shortened: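 Cells are treated with compound, grown, and their growth is then scored against vehicle-only cultures of the same repair-deficient yeast strain.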

[2] = NCI Yeast Anticancer Drug Screen. Data for the mec2-1 strain (AID 157); settings: S. cerevisiae mec2-1 strain, at 50.0 µM, hits give high values
Procedure, shortened: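 Test agents were screened against the mec2-1 yeast strain, with defined DNA repair or cell cycle alteration. Growth was scored as inhibition against vehicle-only controls.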

[3] = NCI Yeast Anticancer Drug Screen. Data for the sgs1 mgt1 strain (AID 161);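 also: 0% = growth of cultures given vehicle only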; settings: S. cerevisiae sgs1 mgt1 strain, at 50.0 µM, hits give high values
Procedure, shortened: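 Inhibition of yeast growth, normalised to vehicle-treated controls, is reported for a strain bearing genetic alterations in DNA damage repair.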

[4] = NCI Yeast Anticancer Drug Screen. Data for the cln2 rad14 strain (AID 165);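 also: 0% = growth equal to vehicle treated cultures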; settings: S. cerevisiae cln2 rad14 strain, at 50.0 µM, hits give high values
Procedure, shortened: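 Growth of compound-exposed yeast (cln2 rad14 genotype) measured and expressed as inhibition relative to vehicle.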

[5] = NCI Yeast Anticancer Drug Screen. Data for the bub3 strain (AID 167); settings: S. cerevisiae bub3 mutant strain, at 50.0 µM, hits give high values
Procedure, shortened: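 Part of a panel of yeast mutants defective in DNA damage repair or cell cycle regulation. Each strain is grown with compound, and inhibition is calculated relative to solvent-treated cultures.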

[6] = NCI Yeast Anticancer Drug Screen. Data for the mlh1 rad18 strain (AID 175); settings: S. cerevisiae mlh1 rad18 strain growth inhibition; at 50.0 µM; hits give high values
Procedure, shortened: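 In this whole-cell yeast screen, a strain with altered DNA damage repair is challenged with compound, and its growth is measured against matched vehicle-treated controls.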

Measured: growth inhibition

N#Cc1c2c(n3c1[nH]c(=O)c1ccccc13)CCCC2
inactive: [1] 24.4% | [2] 10% | [3] 23.9% | [4] 11.9% | [5] -2.8% | [6] 10.8%

Cn1ncc2[nH]c(=O)n(OS(=O)(=O)c3ccccc3)c(=O)c21
inactive: [1] 17.3% | [2] -16.9% | [3] -15.5% | [4] 4.3% | [5] 0.9% | [6] 5%

CSC(=NNC(N)=O)SC
inactive: [1] 4.4% | [2] -2.8% | [3] 1.2% | [4] -14.2% | [5] -9.7% | [6] 5.4%

CCOC(=O)Nc1ccc(S(=O)(=O)c2ccc(Nc3ccnc4cc(Cl)ccc34)cc2)cc1
inactive: [1] 17.1% | [2] 10.2% | [3] 27.2% | [4] -35.8% | [5] 5.45% | [6] 47.8%

C=C1N(c2cc(OC)c(OC)c(OC)c2)C(=O)OC12CCCCC2
inactive: [1] -4.05% | [2] 5.4% | [3] 0.2% | [4] 38.7% | [5] -0.3% | [6] 1.4%

Cc1cc(=O)oc2cc3c(cc12)Oc1ccccc1O3
inactive: [1] -6.85% | [2] -11.2% | [3] -0.95% | [4] 3.5% | [5] 5.8% | [6] -5%

CSc1ncc(CO)c(Nc2ccccc2Cl)n1
inactive: [1] 2.8% | [2] 14.4% | [3] -19.4% | [4] -14% | [5] 12.3% | [6] 1.55%

CC(C)(C)c1cc[n+](C[n+]2ccc(C(C)(C)C)cc2)cc1
inactive: [1] 4.8% | [2] -12.2% | [3] -0.45% | [4] -13.4% | [5] -22.9% | [6] -5%

CN(C)CCC(=O)c1ccc(C(=O)CCN(C)C)cc1
inactive: [1] -0.4% | [2] 25.6% | [3] -17.1% | [4] -14.8% | [5] -16.2% | [6] -21.2%

CC1CC/C(=C\c2ccccc2)C(=O)/C1=C/c1ccccc1 (stereo not given)
inactive: [1] 22.2% | [2] -11.1% | [3] 13.8% | [4] 9.45% | [5] 30.2% | [6] 28.8%

Cc1cc(N(CCOS(C)(=O)=O)CCOS(C)(=O)=O)ccc1C=Nc1ccc(C(=O)O)c(O)c1
inactive: [3] 46% | [5] 19.2%
active: [1] 82.8% | [2] 86.8% | [4] 77.5% | [6] 88%

CC(C)OC(=O)N[C@@H]1c2ccccc2CC[C@H]1I
inactive: [1] 24.5% | [2] 5.8% | [3] 19.3% | [4] -36.5% | [5] 24.7% | [6] 3.55%

CC[N+](C)(CC)CCOC(=O)C(c1ccccc1)C(O)C1CCCCC1 (stereo not given)
inactive: [1] 29.8% | [2] -5.45% | [3] 3.8% | [4] 17.3% | [5] -0.3% | [6] 8.75%

Cc1cc(C)c(NC(=O)C(Br)C(Br)c2ccccc2)c(C)c1 (stereo not given)
inactive: [1] 11.6% | [2] -5.6% | [3] 5.1% | [4] 23.8% | [5] 2.15% | [6] 21.4%

CCOC(=O)c1[nH]c2nc(N)ncc2c(=O)c1C
inactive: [1] -0.15% | [2] -0.95% | [3] -0.15% | [4] 43.6% | [5] 12.8% | [6] 11.7%

NC(=S)N/N=C/c1cc([N+](=O)[O-])ccc1O
inactive: [1] 1.95% | [2] -3.4% | [3] 25.9% | [4] 51% | [5] 8.5% | [6] -87.9%

CCOC(=O)/C(=C(/C)N=Cc1ccccc1[N+](=O)[O-])C(NN=O)c1ccccc1[N+](=O)[O-] (stereo not given)
inactive: [1] 11.9% | [2] 4.85% | [3] -9.55% | [4] 8.5% | [5] -5% | [6] 17.8%

Cn1c(=O)c2c(ncn2CCNC(c2ccccc2)c2ccc(Br)cc2)n(C)c1=O (stereo not given)
inactive: [1] 4.55% | [2] 1.55% | [3] 11.3% | [4] -35.3% | [5] 24.1% | [6] 13.6%

Cc1ccc(S(=O)(=O)NN=C2C(C)CC(C(C)(C)C)CC2C)cc1 (stereo not given)
inactive: [1] -24.8% | [2] 26% | [3] -41.9% | [4] 8.9% | [5] 44.6% | [6] -6%

CC(=O)Nc1cccc(OCOc2ccc([N+](=O)[O-])cc2)c1
inactive: [1] -4.65% | [2] 20.3% | [3] 30.4% | [4] -2.6% | [5] 22.6% | [6] 40.8%

O=C(O)c1ccccc1C(=O)CCC(=O)c1ccccc1C(=O)O
inactive: [1] -43.5% | [2] -6.75% | [3] 14.3% | [4] -8.95% | [5] -0.05% | [6] 1.25%

CCCCCC(=O)Oc1c(C(C)CC)cc([N+](=O)[O-])cc1[N+](=O)[O-] (stereo not given)
active: [1] 97.5% | [2] 97% | [3] 98.5% | [4] 97.7% | [5] 97.3% | [6] 98.2%

CCCCCCC(=O)/C=C/c1ccc(Cl)cc1
inactive: [1] 11.9% | [2] -22.1% | [3] -3.1% | [4] -6.5% | [5] 16.2% | [6] -15.6%

O=c1[nH]c2ccc(Cl)cc2[nH]c1=O
inactive: [1] -7.05% | [2] 5% | [3] -10.5% | [4] 0.3% | [5] -1.45% | [6] 0.9%

C=C(C)C#CCN(CCO)C(C)C
inactive: [1] -7.45% | [2] -30.3% | [3] -12.9% | [4] 9.2% | [5] -19.4% | [6] 4.75%

O=S1(=O)CC(N2CCCCC2)C=C(c2ccccc2)O1 (stereo not given)
inactive: [1] 37.1% | [2] 0.25% | [3] 14.3% | [4] 15.2% | [5] 12.7% | [6] 34.2%

C[N+]1(C)CC2CCC1C2 (stereo not given)
inactive: [1] 1.1% | [2] 16.1% | [3] 17.6% | [4] -27.8% | [5] -9.05% | [6] -7.1%

CCCCCOS(C)(=O)=O
inactive: [1] -4.6% | [2] -14.2% | [3] 4.85% | [4] -36.5% | [5] 0.55% | [6] -20.1%

COCC(N=CN1CCCc2ccccc2[C@@H]1CCCCl)C(C)(C)C (stereo not given in full)
inactive: [1] -6.6% | [2] 10.1% | [3] 25.9% | [4] 19.7% | [5] 19.9% | [6] 13.1%

C/C(CC(=O)Nc1ccc(Cc2ccc(Cl)cc2)cc1)=N/Nc1ccc([N+](=O)[O-])cc1[N+](=O)[O-]
inactive: [1] 28.1% | [2] -0.25% | [3] 31.4% | [4] -1.15% | [5] -8.55% | [6] 22.6%

CC1(C#N)CCCC(c2ccccc2)(c2ccccc2)C1=O (stereo not given)
inactive: [1] 43.2% | [2] 40.5% | [3] 49.2% | [4] -9.25% | [5] 23.9% | [6] 34.5%

CC(C)([NH-])C[NH-].O=C(O)CCO.[Pt+2]
inactive: [1] 27.8% | [2] -8.8% | [3] -2.8% | [4] 17.6% | [5] 8.65% | [6] 14.2%

COC(=O)c1ccc(/C=C2\CCc3ccccc3C2=O)cc1
inactive: [1] -9.9% | [2] -9.15% | [3] -16.2% | [4] 12.5% | [5] 14.2% | [6] 11.2%

CC1C(c2ccccc2)=CCON1c1ccccc1 (stereo not given)
inactive: [1] -2.9% | [2] -16.6% | [3] -24.4% | [4] 13.4% | [5] -3.75% | [6] -28.1%

O=C1CN(c2cccc(Cl)c2)C(=O)CN1NCNN1CC(=O)N(c2cccc(Cl)c2)CC1=O
inactive: [1] -12.8% | [2] -0.1% | [3] 3.9% | [4] 6.65% | [5] -6.8% | [6] 2.75%

COc1ccc(NC(=O)CC/C(CC(=O)c2ccco2)=N/Nc2ccc([N+](=O)[O-])cc2[N+](=O)[O-])cc1
inactive: [1] 21.4% | [2] -6.8% | [3] -0.05% | [4] 3.1% | [5] 22.1% | [6] 2.95%

OC(c1ccoc1)c1cc2ccccc2s1 (stereo not given)
inactive: [1] 65% | [2] 23.2% | [3] 52.5% | [4] 22.2% | [5] 21.6% | [6] 36.7%

Nc1ccc(N)c(Cl)c1
inactive: [1] -19.4% | [2] -15.8% | [3] -19.8% | [4] 14.7% | [5] -7.3% | [6] -2.85%

Cn1c(NCCN2CCCCC2)c(C(=O)/C=C/c2ccccc2)c(=O)n(C)c1=O
inactive: [1] 15.3% | [2] 19.4% | [3] 8.65% | [4] 17.6% | [5] -1.5% | [6] 20.8%

CCOC(=O)NC1OC(C(N)=O)C(O)C(O)C1O (stereo not given)
inactive: [1] 2.25% | [2] -5.7% | [3] 3.4% | [4] -33.3% | [5] 4.5% | [6] 1.4%
